Measured values taken from PubChem BioAssay AID1159580 (chemical genetic matrix, 2015).
“And” between values parts separate entries of the source, which are not always exact repeats. Equal values may be shown once. In all, about 5,500 compounds went through this assay and about 2,000 (36%) were called active. About 18% were inconclusive and are not listed. Cut-off read from the data, not from the text of the source: active = normalized growth mostly below about 0.91 (no sharp cut-off); inconclusive = no clear call, values can overlap the other calls; inactive = mostly above about 0.92. This is one part of the list.

Test: chemical genetic growth profiling, strain panel (AID 1159580);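 note: tested at 20 µM; growth read once vehicle control cultures reached saturation at 30 °C; 1 = growth at the plate median or of vehicle wells; lower values mean less growth of the strain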
Conditions: growth OD

Measured: normalized growth

CN1CCC(=C2c3ccccc3CC(=O)c3sccc32)CC1
inactive: S. cerevisiae deletion strains, locus YKL009W, strain mrt4, stronger effect = lower value 1.02 | S. cerevisiae deletion strains, locus YKL068W, stronger effect = lower value 1.02 | S. cerevisiae deletion strains, locus YKL085W, strain MDH1 (second series), stronger effect = lower value 1.01 | S. cerevisiae deletion strains, locus YKL085W, strain MDH1, stronger effect = lower value 1.01 | S. cerevisiae deletion strains, locus YKL160W, strain elf1, stronger effect = lower value 0.987 | S. cerevisiae deletion strains, locus YKL190W, strain CNB1, stronger effect = lower value 1.01 | S. cerevisiae deletion strains, locus YKR001C, strain vps1, stronger effect = lower value 1.01 | S. cerevisiae deletion strains, locus YKR026C, strain gcn3, stronger effect = lower value 0.981 | S. cerevisiae deletion strains, locus YKR091W, strain srl3, stronger effect = lower value 0.979 | S. cerevisiae deletion strains, locus YLL001W, strain dnm1, stronger effect = lower value 0.935 | S. cerevisiae deletion strains, locus YLL026W, stronger effect = lower value 0.963 | S. cerevisiae deletion strains, locus YLL041C, strain sdh2, stronger effect = lower value 0.986 | S. cerevisiae deletion strains, locus YLR027C, strain aat2, stronger effect = lower value 0.973 | S. cerevisiae deletion strains, locus YLR039C, strain RIC1, stronger effect = lower value 0.996 | S. cerevisiae deletion strains, locus YLR058C, strain SHM2, stronger effect = lower value 1 | S. cerevisiae deletion strains, locus YLR102C, strain apc9, stronger effect = lower value 1.01 | S. cerevisiae deletion strains, locus YLR113W, strain HOG1, stronger effect = lower value 1.02 | S. cerevisiae deletion strains, locus YLR221C, strain rsa3, stronger effect = lower value 1.04 | S. cerevisiae deletion strains, locus YLR258W, strain gsy2, stronger effect = lower value 1.01 | S. cerevisiae deletion strains, locus YLR262C, strain YPT6 (second series), stronger effect = lower value 0.956 | S. cerevisiae deletion strains, locus YLR262C, strain YPT6, stronger effect = lower value 1 | S. cerevisiae deletion strains, locus YLR268W, strain sec22, stronger effect = lower value 1.03 | S. cerevisiae deletion strains, locus YLR320W, strain mms22, stronger effect = lower value 1.02 | S. cerevisiae deletion strains, locus YLR330W, strain CHS5, stronger effect = lower value 1 | S. cerevisiae deletion strains, locus YLR342W, strain FKS1 (second series), stronger effect = lower value 0.991 | S. cerevisiae deletion strains, locus YLR342W, strain FKS1, stronger effect = lower value 0.967 | S. cerevisiae deletion strains, locus YLR357W, strain rsc2, stronger effect = lower value 0.969 | S. cerevisiae deletion strains, locus YLR370C, strain arc18, stronger effect = lower value 0.971 | S. cerevisiae deletion strains, locus YLR371W, strain rom2, stronger effect = lower value 1.01 | S. cerevisiae deletion strains, locus YLR384C, strain iki3, stronger effect = lower value 0.974 | S. cerevisiae deletion strains, locus YLR418C, strain cdc73, stronger effect = lower value 0.976 | S. cerevisiae deletion strains, locus YML016C, strain PPZ1, stronger effect = lower value 1.01 | S. cerevisiae deletion strains, locus YML032C, strain rad52, stronger effect = lower value 1.02 | S. cerevisiae deletion strains, locus YML120C, strain ndi1, stronger effect = lower value 0.965 | S. cerevisiae deletion strains, locus YML124C, strain tub3, stronger effect = lower value 1.01 | S. cerevisiae deletion strains, locus YMR058W, strain fet3, stronger effect = lower value 0.979 | S. cerevisiae deletion strains, locus YMR078C, strain ctf18, stronger effect = lower value 1 | S. cerevisiae deletion strains, locus YMR125W, strain sto1, stronger effect = lower value 0.955 | S. cerevisiae deletion strains, locus YMR129W, stronger effect = lower value 0.981 | S. cerevisiae deletion strains, locus YMR205C, strain PFK2, stronger effect = lower value 0.987 | S. cerevisiae deletion strains, locus YMR223W, strain ubp8, stronger effect = lower value 0.993 | S. cerevisiae deletion strains, locus YMR231W, strain pep5, stronger effect = lower value 0.974 | S. cerevisiae deletion strains, locus YMR263W, strain SAP30, stronger effect = lower value 1.02 | S. cerevisiae deletion strains, locus YMR307W, strain GAS1, stronger effect = lower value 0.971 | S. cerevisiae deletion strains, locus YNL067W, strain RPL9B, stronger effect = lower value 1.02 | S. cerevisiae deletion strains, locus YNL071W, strain lat1, stronger effect = lower value 0.987 | S. cerevisiae deletion strains, locus YNL128W, strain TEP1, stronger effect = lower value 1.01 and 0.992 | S. cerevisiae deletion strains, locus YNL153C, strain GIM3, stronger effect = lower value 1.02 and 0.986 | S. cerevisiae deletion strains, locus YNL175C, strain NOP13, stronger effect = lower value 0.996 | S. cerevisiae deletion strains, locus YNL183C, strain NPR1, stronger effect = lower value 0.991 | S. cerevisiae deletion strains, locus YNL197C, strain WHI3, stronger effect = lower value 0.995 | S. cerevisiae deletion strains, locus YNL209W, strain ssb2, stronger effect = lower value 0.988 | S. cerevisiae deletion strains, locus YNL224C, strain SQS1, stronger effect = lower value 1.02 | S. cerevisiae deletion strains, locus YNL233W, strain BNI4, stronger effect = lower value 1.01 | S. cerevisiae deletion strains, locus YNL248C, strain rpa49, stronger effect = lower value 0.983 | S. cerevisiae deletion strains, locus YNL250W, strain rad50, stronger effect = lower value 1.01 | S. cerevisiae deletion strains, locus YNL271C, strain bni1, stronger effect = lower value 1.02 | S. cerevisiae deletion strains, locus YNL298W, strain CLA4, stronger effect = lower value 1.01 | S. cerevisiae deletion strains, locus YNL307C, strain MCK1, stronger effect = lower value 1 | S. cerevisiae deletion strains, locus YNL322C, strain KRE1 (second series), stronger effect = lower value 0.975 | S. cerevisiae deletion strains, locus YNL322C, strain KRE1, stronger effect = lower value 1.01 and 0.991 | S. cerevisiae deletion strains, locus YNR049C, strain mso1, stronger effect = lower value 0.994 | S. cerevisiae deletion strains, locus YNR052C, strain pop2, stronger effect = lower value 1.01 | S. cerevisiae deletion strains, locus YOL006C, strain TOP1, stronger effect = lower value 1.05 | S. cerevisiae deletion strains, locus YOL012C, strain htz1 1.02 | S. cerevisiae deletion strains, locus YOL147C, strain pex11, stronger effect = lower value 1 | S. cerevisiae deletion strains, locus YOR001W, strain rrp6, stronger effect = lower value 0.95 | S. cerevisiae deletion strains, locus YOR061W, strain CKA2, stronger effect = lower value 1.01 | S. cerevisiae deletion strains, locus YOR069W, strain VPS5, stronger effect = lower value 0.999 | S. cerevisiae deletion strains, locus YOR070C, strain gyp1, stronger effect = lower value 0.999 | S. cerevisiae deletion strains, locus YOR080W, strain dia2, stronger effect = lower value 0.967 | S. cerevisiae deletion strains, locus YOR083W, strain WHI5 (second series), stronger effect = lower value 1.01 | S. cerevisiae deletion strains, locus YOR083W, strain WHI5, stronger effect = lower value 0.962 | S. cerevisiae deletion strains, locus YOR106W, strain vam3, stronger effect = lower value 0.956 | S. cerevisiae deletion strains, locus YOR136W, strain idh2, stronger effect = lower value 1 | S. cerevisiae deletion strains, locus YOR144C, strain elg1, stronger effect = lower value 1 | S. cerevisiae deletion strains, locus YOR184W, strain ser1, stronger effect = lower value 0.989 | S. cerevisiae deletion strains, locus YOR231W, strain MKK1, stronger effect = lower value 1.02 | S. cerevisiae deletion strains, locus YOR265W, strain rbl2, stronger effect = lower value 0.988 | S. cerevisiae deletion strains, locus YOR270C, strain vph1, stronger effect = lower value 0.98 | S. cerevisiae deletion strains, locus YOR290C, strain snf2, stronger effect = lower value 1 | S. cerevisiae deletion strains, locus YOR316C, strain cot1, stronger effect = lower value 1.01 | S. cerevisiae deletion strains, locus YPL051W, strain arl3, stronger effect = lower value 0.991 | S. cerevisiae deletion strains, locus YPL055C, strain LGE1, stronger effect = lower value 1.01 | S. cerevisiae deletion strains, locus YPL078C, strain atp4, stronger effect = lower value 0.923 | S. cerevisiae deletion strains, locus YPL106C, strain sse1, stronger effect = lower value 0.979 | S. cerevisiae deletion strains, locus YPL240C, strain hsp82, stronger effect = lower value 0.99 | S. cerevisiae deletion strains, locus YPL241C, strain CIN2, stronger effect = lower value 1 | S. cerevisiae deletion strains, locus YPL256C, strain CLN2, stronger effect = lower value 1.04 | S. cerevisiae deletion strains, locus YPR119W, strain clb2, stronger effect = lower value 1.01 | S. cerevisiae deletion strains, locus YPR141C, strain kar3, stronger effect = lower value 1.01 | S. cerevisiae deletion strains, locus YPR163C, strain tif3, stronger effect = lower value 1.02 | S. cerevisiae deletion strains, locus YPR167C, strain met16, stronger effect = lower value 1 | S. cerevisiae deletion strains, strain wtn01, stronger effect = lower value 1.01 | S. cerevisiae strains, strain wild type, stronger effect = lower value 1.01
